Where “and” joins values, the source holds several entries; their conditions need not be identical. Equal values may be shown once. Compounds without any hit were thinned out: in the full panel of roughly 83,000, 20% have a hit.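 Interpretation: 100, growth as untreated; towards 0, rising growth inhibition; 0, no net growth; 0 to -100, cell death. Compounds scoring below 10 were considered active.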 Calls of active or inactive are those of the source.
Columns and labels:
Experiment in all cases: NCI-60 one-dose screen, 48 h (100 = growth as untreated, 0 = no growth, -100 = all killed)
[1] = tested on: HCT-15 colon
[2] = tested on: HT29 colon
[3] = tested on: SNB-75 CNS
[4] = tested on: SNB-19 CNS
[5] = tested on: U251 CNS
[6] = tested on: PC-3 prostate
[7] = tested on: SK-MEL-5 melanoma
[8] = tested on: UACC-62 melanoma
[9] = tested on: LOX IMVI melanoma
[10] = tested on: SK-MEL-28 melanoma

Measured: growth

NS(=O)(=O)c1cc2c(cc1Cl)NC(C(Cl)Cl)NS2(=O)=O (configuration not stated)
inactive: [1]; 10 µM unless noted 95.3% and 101% | [2]; 10 µM unless noted 101% and 114% | [3]; 10 µM unless noted 77.7% and 114% | [4]; 10 µM unless noted 104% and 105% | [5]; 10 µM unless noted 86.5% and 104% | [6]; 10 µM unless noted 99% and 99.8% | [7]; 10 µM unless noted 99.7% and 102% | [8]; 10 µM unless noted 103% | [9]; 10 µM unless noted 98.6% and 99.9% | [10]; 10 µM unless noted 99.8% and 115%

O=C(N/N=C/c1ccc2c(c1)OCO2)c1ccncc1
inactive: [1]; 10 µM unless noted 106% and 104% | [2]; 10 µM unless noted 101% and 105% | [3]; 10 µM unless noted 77.9% and 98.4% | [4]; 10 µM unless noted 111% and 103% | [5]; 10 µM unless noted 104% | [6]; 10 µM unless noted 104% and 88.5% | [7]; 10 µM unless noted 105% | [8]; 10 µM unless noted 91.3% and 97.5% | [9]; 10 µM unless noted 97.4% and 101%

CNC(=O)c1cc(Oc2ccc(NC(=O)Nc3ccc(Cl)c(C(F)(F)F)c3)cc2)ccn1
11.6% (inactive) and -9.74% (active): [6]; 10 µM unless noted
-38.9% (active) and 21.8% (inactive): [3]; 10 µM unless noted
inactive: [4]; 10 µM unless noted 13.3% and 20.6%
active: [1]; 10 µM unless noted 1.74% and 5.49% | [2]; 10 µM unless noted -3.38% and 9.81% | [5]; 10 µM unless noted 1.89% and 0.072% | [7]; 10 µM unless noted -73.1% and -56.6% | [8]; 10 µM unless noted -49.4% and -25.5% | [9]; 10 µM unless noted -14.6% and -55.1%

CCc1ccccc1-n1c(N)c(C#N)c(-c2ccc(OC)c(OC)c2)c(C#N)c1=O
inactive: [1]; 10 µM 101% | [1]; 100 µM 81.2% | [2]; 10 µM 110% | [2]; 100 µM 102% | [3]; 10 µM 98% | [4]; 10 µM 104% | [4]; 100 µM 10.5% | [5]; 10 µM 101% | [6]; 10 µM 110% | [6]; 100 µM 14.2% | [7]; 10 µM 113% | [7]; 100 µM 67.1% | [8]; 10 µM 105% | [8]; 100 µM 35% | [9]; 10 µM 104% | [9]; 100 µM 57.8%
active: [3]; 100 µM -43% | [5]; 100 µM 8.35%

CC(=O)C(/C=N/C(N)=O)=C(/C)O
inactive: [1]; 10 µM unless noted 104% | [2]; 10 µM unless noted 101% | [3]; 10 µM unless noted 93.8% | [4]; 10 µM unless noted 103% | [5]; 10 µM unless noted 99.6% | [6]; 10 µM unless noted 100% | [7]; 10 µM unless noted 110% | [8]; 10 µM unless noted 110% | [9]; 10 µM unless noted 92.9%

CC1=C(/C=C/C(C)=C/C=C/C(C)=C/C(=O)Nc2ccc(O)cc2)C(C)(C)CCC1
inactive: [1]; 10 µM unless noted 57% | [2]; 10 µM unless noted 34.6% | [3]; 10 µM unless noted 57.6% | [4]; 10 µM unless noted 80.2% | [5]; 10 µM unless noted 66.8% | [6]; 10 µM unless noted 52.2% | [7]; 10 µM unless noted 43.9% | [8]; 10 µM unless noted 22%
active: [9]; 10 µM unless noted 2.64%

COc1ccc2cc3[n+](cc2c1OC)CCc1cc2c(cc1-3)OCO2
7.33% (active) and 24.3% (inactive): [7]; 10 µM unless noted
inactive: [1]; 10 µM unless noted 105% and 93.4% | [2]; 10 µM unless noted 93.8% and 74.1% | [3]; 10 µM unless noted 85.5% and 81% | [4]; 10 µM unless noted 38.6% and 42.2% | [5]; 10 µM unless noted 25.2% and 28.7% | [6]; 10 µM unless noted 60.1% and 60.6% | [8]; 10 µM unless noted 54.8% and 64.9% | [9]; 10 µM unless noted 83.6% and 86.5% | [10]; 10 µM unless noted 94%

Cc1cc(N=Nc2ccc(C)c(N=Nc3cc(C)c(N)cc3N)c2)c(N)cc1N
inactive: [1]; 10 µM unless noted 95.9% and 44.3% | [2]; 10 µM unless noted 92.8% and 40.8% | [3]; 10 µM unless noted 78% and 72.7% | [4]; 10 µM unless noted 97.7% and 91.2% | [5]; 10 µM unless noted 97% and 86.7% | [6]; 10 µM unless noted 64.6% | [7]; 10 µM unless noted 100% and 78.7% | [8]; 10 µM unless noted 91.7% and 93.9% | [9]; 10 µM unless noted 90.8% and 82.6% | [10]; 10 µM unless noted 98.9% and 88.4%

CC1(C)OB(c2ccc(Cn3cc(F)c(=O)[nH]c3=O)cc2)OC1(C)C
inactive: [1]; 10 µM 101% | [1]; 50 µM 68.1% | [2]; 10 µM 112% | [2]; 50 µM 24.3% | [4]; 10 µM 103% | [4]; 50 µM 70.6% | [5]; 10 µM 105% | [5]; 50 µM 82.6% | [6]; 10 µM 101% | [6]; 50 µM 55.4% | [7]; 10 µM 98.4% | [7]; 50 µM 38.8% | [8]; 10 µM 89.8% | [8]; 50 µM 29.1% | [9]; 10 µM 98.2% | [9]; 50 µM 52.6% | [10]; 10 µM unless noted 99.4%

CN(C)c1ccc(C(Cc2ccc3ccccc3n2)Cc2ccc3ccccc3n2)cc1
0.736% (active) and 59.7% (inactive): [2]; 10 µM unless noted
inactive: [1]; 10 µM unless noted 51.1% and 78.8% | [3]; 10 µM unless noted 110% and 88.5% | [4]; 10 µM unless noted 61% and 89.3% | [5]; 10 µM unless noted 43.5% and 81.2% | [6]; 10 µM unless noted 16% and 61.5% | [7]; 10 µM unless noted 19.8% and 76.7% | [8]; 10 µM unless noted 44.5% and 73% | [9]; 10 µM unless noted 31.3% and 81.8%

CNC(=O)c1cc(Oc2ccc(CC(=O)Nc3cc(C(C)(C)C)nn3C)cc2)ccn1
inactive: [1]; 1 µM 92.7% | [1]; 10 µM 83.1% | [1]; 30 µM 70.5% | [2]; 1 µM 90.7% | [2]; 10 µM 94.1% | [2]; 30 µM 86.5% | [3]; 1 µM 51.3% | [3]; 10 µM 68% | [3]; 30 µM 77.9% | [4]; 1 µM 71.4% | [4]; 10 µM 65.3% | [4]; 30 µM 81.3% | [5]; 1 µM 86% | [5]; 10 µM 84.5% | [5]; 30 µM 90.3% | [6]; 1 µM 77.9% | [6]; 10 µM 77.1% | [6]; 30 µM 85.5% | [7]; 1 µM 22.8% | [7]; 10 µM 30.8% | [9]; 1 µM 76.6% | [9]; 10 µM 48.9% | [9]; 30 µM 56.2% | [10]; 1 µM 81.7% | [10]; 10 µM 83.8% | [10]; 30 µM 89.9%

CC#C[C@]1(O)CC[C@H]2[C@@H]3CCC4=CC(=O)CCC4=C3[C@@H](c3ccc4c(c3)OCO4)C[C@@]21C
inactive: [1]; 10 µM 69.3% | [2]; 10 µM 102% | [3]; 10 µM 58.6% | [4]; 10 µM 75.8% | [5]; 10 µM 76.1% | [6]; 10 µM 67.4% | [7]; 10 µM 83.6% | [8]; 10 µM 56.6% | [9]; 10 µM 83.7%
active: [1]; 100 µM -13.9% | [2]; 100 µM -19.2% | [3]; 100 µM -6.95% | [4]; 100 µM 4.26% | [5]; 100 µM -49.5% | [6]; 100 µM 0.372% | [7]; 100 µM -80.3% | [8]; 100 µM -50.1% | [9]; 100 µM -89.6%

CCN(CC)CCC(CNc1ccnc2cc(Cl)ccc12)c1ccc(OC)cc1 (configuration not stated)
inactive: [1]; 10 µM unless noted 42.6% and 30.8% | [2]; 10 µM unless noted 26.4% and 14% | [3]; 10 µM unless noted 68.6% and 34.1% | [4]; 10 µM unless noted 98.5% and 92.2% | [5]; 10 µM unless noted 58.5% and 50.6% | [6]; 10 µM unless noted 66.5% and 62.2% | [7]; 10 µM unless noted 38.3% and 30.4% | [8]; 10 µM unless noted 45.3% and 51.9% | [9]; 10 µM unless noted 40.2% and 32.1%

COc1cc2nc(N3CCC[C@@H](NC(=O)C4COc5ccccc5O4)C3)nc(N)c2cc1OC (some centres not stated)
inactive: [1]; 10 µM unless noted 101% and 97.1% | [2]; 10 µM unless noted 109% and 97.7% | [3]; 10 µM unless noted 83.3% and 90.3% | [4]; 10 µM unless noted 107% and 102% | [5]; 10 µM unless noted 93.3% and 84.2% | [6]; 10 µM unless noted 92.9% and 94.2% | [7]; 10 µM unless noted 99.5% and 96.7% | [8]; 10 µM unless noted 103% and 104% | [9]; 10 µM unless noted 100% and 94.7% | [10]; 10 µM unless noted 102% and 98.7%

CC1(c2ccc3ccccc3c2)CCC(=O)O1 (configuration not stated)
inactive: [1]; 10 µM unless noted 107% | [2]; 10 µM unless noted 96.9% | [3]; 10 µM unless noted 100% | [4]; 10 µM unless noted 106% | [5]; 10 µM unless noted 99.9% | [6]; 10 µM unless noted 97.9% | [7]; 10 µM unless noted 105% | [8]; 10 µM unless noted 95.7% | [9]; 10 µM unless noted 93.1%

— PubChem BioAssay (NCI)
